This is an account of results in PubChem BioAssay (EPA / NIEHS).

Molecules are shown by their SMILES. The source made the active and inactive calls. How the source made its calls: active means hit-call score of the fitted dose curve at least 0.9, where 1 is the maximum; inactive means score below 0.9.

Read-out in test [1]: TIMP metallopeptidase inhibitor 2 (TIMP2), TIMP2 (gene 7077)
The test is described as follows: BSK_KF3CT_TIMP2: BioMAP Diversity Plus: KF3CT Assay for TIMP metallopeptidase inhibitor 2 (TIMP2) Biomarker Activity (AID 2283071). The settings on record: primary human keratinocytes with fibroblasts; actives raise or lower the signal. Summed up: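 Cells: human keratinocytes co-cultured with foreskin fibroblasts. Treat with chemical, 24 h. Measure TIMP-2 by ELISA; fit curves bidirectionally vs DMSO baseline.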

Read-out in test [2]: Transforming growth factor beta 1 (TGFb1), TGFB1 (gene 7040)
The test is described as follows: BSK_KF3CT_TGFb1: BioMAP Diversity Plus: KF3CT Assay for Transforming growth factor beta 1 (TGFb1) Biomarker Activity (AID 2283072). The following applies: primary human keratinocytes with fibroblasts; actives raise or lower the signal. Summed up: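 Primary human skin cells (keratinocytes, foreskin fibroblasts) were co-cultured, exposed to test chemical and sampled at 24 h. TGF-b1 levels were measured by ELISA and fitted bidirectionally relative to DMSO.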

Read-out in test [3]: C-C motif chemokine 2 (Homo sapiens) (UniProt P13500)
The test is described as follows: BSK_KF3CT_MCP1: BioMAP Diversity Plus: KF3CT Assay for Monocyte Chemoattractant Protein 1 (MCP1/CCL2) Biomarker Activity (AID 2283073). The following applies: primary human keratinocytes with fibroblasts; actives raise or lower the signal. A digest of the protocol:
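ELISA readout of MCP-1 after 24 h chemical dosing of a human skin primary co-culture of keratinocytes and foreskin fibroblasts. Activity was fitted in both directions against DMSO.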

Read-out in test [4]: Matrix Metallopeptidase 9 (MMP9), MMP9 (gene 4318)
Kind of test: BSK_KF3CT_MMP9: BioMAP Diversity Plus: KF3CT Assay for Matrix Metallopeptidase 9 (MMP9) Biomarker Activity (AID 2283074).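 On AC50: MMP9 protein level quantified by ELISA in the co-culture.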 The following applies: primary human keratinocytes with fibroblasts; actives raise or lower the signal. A digest of the protocol:
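Human keratinocyte/foreskin fibroblast co-culture; compound added; 24 h; MMP-9 by ELISA; bidirectional fit vs DMSO baseline.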

Read-out in test [5]: urokinase plasminogen activator (uPA), PLAU (gene 5328)
The test is described as follows: BSK_KF3CT_uPA: BioMAP Diversity Plus: KF3CT Assay for urokinase plasminogen activator (uPA) Biomarker Activity (AID 2283075). The following applies: primary human keratinocytes with fibroblasts; actives raise or lower the signal. A digest of the protocol: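 ELISA readout of uPA, analyzed for signal gain or loss relative to DMSO, from a human primary keratinocyte–foreskin fibroblast co-culture measured 24 h after chemical treatment.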

Read-out in test [6]: CD40, CD40 (gene 958)
The test is described as follows: BSK_LPS_CD40: BioMAP Diversity Plus: LPS Assay for CD40 Biomarker Activity (AID 2283076). The following applies: primary human HUVEC with PBMC; actives raise or lower the signal. A digest of the protocol:
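Cells were dosed, incubated 24 h, then assayed for CD40 by ELISA. Gain or loss of signal was analysed relative to DMSO controls. The culture paired human umbilical vein endothelium with peripheral blood mononuclear cells.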

Read-out in test [7]: E-selectin (Homo sapiens) (UniProt P16581)
The test is described as follows: BSK_LPS_Eselectin: BioMAP Diversity Plus: LPS Assay for Eselectin Biomarker Activity (AID 2283077). The following applies: primary human HUVEC with PBMC; actives raise or lower the signal. Summed up: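 Primary human vascular co-culture (endothelium plus PBMC) was dosed with chemical, then E-selectin quantified by ELISA at 24 h. Endpoint values derive from bidirectional curve fitting relative to DMSO.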

Read-out in test [8]: Interleukin-8 (IL8), CXCL8 (gene 3576)
The test is described as follows: BSK_LPS_IL8: BioMAP Diversity Plus: LPS Assay for Interleukin-8 (IL8) Biomarker Activity (AID 2283078). The following applies: primary human HUVEC with PBMC; actives raise or lower the signal. Summed up: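 Readout is IL-8 by ELISA, taken 24 h after compounds were added to LPS-stimulated endothelial/PBMC co-cultures. Both increases and decreases relative to DMSO control were scored through bidirectional fitting.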

The nature of test [9]: BSK_LPS_SRB: Viability Assessment in the BioMAP Diversity Plus: LPS Assay (AID 2283079).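 Further: total protein by sulforhodamine B absorbance as a cytotoxicity measure; measured one day after compound addition; fitted in both directions against DMSO so loss or gain of signal counts.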 The following applies: primary human HUVEC with PBMC. A digest of the protocol: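 Readout is SRB absorbance at 560 nm (0.1% stain, TCA-fixed parallel cultures) as a total-protein cytotoxicity measure. Cells: primary human umbilical vein endothelium plus peripheral blood mononuclear cells, 24 h after chemical exposure; DMSO served as baseline.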

Read-out in test [10]: Interleukin-1 alpha (IL1a), IL1A (gene 3552)
Kind of test: BSK_LPS_IL1a: BioMAP Diversity Plus: LPS Assay for Interleukin-1 alpha (IL1a) Biomarker Activity (AID 2283080). The settings on record: primary human HUVEC with PBMC; actives raise or lower the signal. A digest of the protocol:
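ELISA read-out of IL-1 alpha from a human primary vascular co-culture (endothelium plus PBMC) under LPS, sampled 24 hours post-dosing. Activity was fitted in both directions relative to DMSO controls.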

Chain of E-selectin (Homo sapiens) (P16581 whole entry, looked up): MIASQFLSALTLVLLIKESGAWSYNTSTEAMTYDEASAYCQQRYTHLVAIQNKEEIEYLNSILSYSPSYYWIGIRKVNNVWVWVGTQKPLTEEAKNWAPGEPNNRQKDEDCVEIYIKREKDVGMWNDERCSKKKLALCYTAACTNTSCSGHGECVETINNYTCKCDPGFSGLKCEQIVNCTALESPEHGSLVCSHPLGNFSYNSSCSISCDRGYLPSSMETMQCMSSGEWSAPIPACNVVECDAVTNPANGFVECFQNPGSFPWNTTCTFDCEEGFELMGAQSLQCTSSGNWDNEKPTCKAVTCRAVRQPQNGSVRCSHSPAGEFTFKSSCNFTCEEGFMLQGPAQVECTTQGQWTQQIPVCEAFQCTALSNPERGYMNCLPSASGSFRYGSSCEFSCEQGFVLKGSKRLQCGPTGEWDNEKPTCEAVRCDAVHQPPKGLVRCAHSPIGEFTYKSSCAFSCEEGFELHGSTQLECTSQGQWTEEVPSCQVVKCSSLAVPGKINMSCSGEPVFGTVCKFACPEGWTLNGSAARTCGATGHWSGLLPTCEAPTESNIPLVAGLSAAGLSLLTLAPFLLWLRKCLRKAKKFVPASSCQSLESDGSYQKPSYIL

On to `COc1cc(Cl)c(OC)cc1N`, for which the outcome in [1], in [2], in test [3], in test [4], in test [5] and in test [6] was inactive. The result in test [7], in [8], in test [9] and in test [10] was inactive.
Regarding `CCCCOC(=O)CCCCCCCC(=O)OCCCC`, the result in test [1], in test [2], in [3], in [4], in [5] and in test [6] was inactive. Also, the outcome in test [7], in test [8], in test [9] and in [10] was inactive.
For `c1ccc2cc(Nc3ccc(Nc4ccc5ccccc5c4)cc3)ccc2c1`, the outcome in test [1], in test [2], in test [3], in test [4], in test [5] and in test [6] was inactive. For the same compound, the result in [7], in [8], in [9] and in test [10] was inactive.
As a reminder, the AC50 is the midpoint of the concentration-response curve, whichever way the signal moves. In the case of `CS(=O)(=O)c1ccc(C2=C(c3ccccc3)C(=O)OC2)cc1`, the result in [1], in test [2], in [3], in [4], in test [5] and in test [6] was inactive. Also, the outcome in test [7], in test [8] and in [10] was inactive. Further, the AC50 in test [9] was 1.98 µM (active).
As for `CCCCCC(C=O)=Cc1ccccc1`, the AC50 in test [1] was 30 µM (active); in test [3], 28.8 µM (active); in [4], 34.5 µM (active); in [5], 35.9 µM (active); in test [6], 33.3 µM (active); in test [7], 31.1 µM (active). In addition, the AC50 was 32.8 µM (active) in test [9] and 34.3 µM (active) in [10]. Further, the outcome in test [2] and in [8] was inactive.
Consider `CS(=O)(=O)OCCCCOS(C)(=O)=O`, for which the result in test [1], in test [2], in [3], in test [4], in test [5] and in test [6] was inactive. Besides, the result in test [7], in test [8], in [9] and in [10] was inactive.
As to `O=C1c2ccccc2C(=O)c2c(O)ccc(O)c21`, the result in [1], in test [2], in test [3], in [4], in [5] and in test [6] was inactive. The outcome in test [7], in test [8], in test [9] and in [10] was inactive.
Regarding `COc1ccc(OC)c(N=Nc2c(O)ccc3ccccc23)c1`, the AC50 in [1] is 7.85 µM (active); in test [2] it was 3.97 µM (active); in [4], 4.27 µM (active); in test [5], 7.69 µM (active); in test [6], 3.84 µM (active); in [7], 20 µM (active). In addition, the AC50 in test [10] is 6.45 µM (active). For the same compound, the result in test [3], in test [8] and in test [9] was inactive.
On to `Cc1cc(CCC(=O)OCCOCCOCCOC(=O)CCc2cc(C)c(O)c(C(C)(C)C)c2)cc(C(C)(C)C)c1O`, for which the outcome in test [1], in test [2], in test [3], in test [4], in test [5] and in [6] was inactive. Also, the result in [7], in test [8], in [9] and in [10] was inactive.
Take `C1=CC2C3C=CC(C3)C2C1` (stereo not given): the result in test [1], in [2], in test [3], in test [4], in test [5] and in test [6] was inactive. Besides, the result in test [7], in [8], in test [9] and in test [10] was inactive.
For the compound `C=C(C)C(=O)OCCOCCOCCOCCOC(=O)C(=C)C`, the result in test [1], in test [2], in test [3], in [4], in test [5] and in test [6] was inactive. Further, the result in test [7], in [8], in test [9] and in [10] was inactive.
